Experimental findings from PubChem BioAssay (NCI) are described below.

This assay is described as follows: NCI Yeast Anticancer Drug Screen. Data for the bub3 strain (AID 167). The conditions noted are these: S. cerevisiae bub3 mutant strain, active compounds read high. Here is the method:
Growth inhibition of yeast strains with defined genetic alterations is measured as a screen for potential anti-cancer activity. Selected strains with alterations in DNA damage repair or cell cycle control were exposed to compounds and growth inhibition was measured relative to vehicle treated controls. The strain used in this assay is bub3

Setting [1] is: at 5.0 µM (retest, dose inferred, filed as 0.5).
[2] abbreviates: at 50.0 µM (retest, dose inferred, filed as 5.0).

About 79,000 compounds went through this panel and 15% of them were active in at least one assay; those are over-represented in the sample as a whole. Unmarked numbers belong to inactive results. Activity calls are given as the source filed them. Rule as the data show it: active = growth inhibition above about 70%; inactive = the rest.

`FC(F)(F)c1cc(NC(=S)N2c3ccccc3-n3cccc3C2c2cccnc2)cc(C(F)(F)F)c1` (stereo not given): the growth inhibition is, setting by setting: (at 1.2 µM) -1%; (at 3.7 µM) -5%; under setting [1], -3%; (at 11.0 µM) -5%; (at 33.0 µM) -4%; under setting [2], 45%. For the same compound, the growth inhibition is 26.4% (at 50.0 µM) and -9% (at 100.0 µM).
Consider `CC1(C)[C@@H]2CC[C@]1(C)[C@H](OC(=O)CSC#N)C2`, for which the growth inhibition runs as follows: (at 1.2 µM) 2%; (at 3.7 µM) 13%; under setting [1], 14%; (at 11.0 µM) -19%; (at 33.0 µM) 81% (active); under setting [2], 99% (active). The growth inhibition (at 50.0 µM) is 99% (active) and the growth inhibition (at 100.0 µM) is 96% (active).
Turning to `Oc1ccc(NCn2c(=S)sc3ccccc32)cc1`, the growth inhibition is 14% (at 1.2 µM); 32% (at 3.7 µM); 32% under setting [1]; 26% (at 11.0 µM); 68% (at 33.0 µM); 98% (active) under setting [2]. The growth inhibition reads like this: (at 50.0 µM) 73.2% (active); (at 100.0 µM) 98% (active).
On to `COc1cc(C2C3=C(COC3=O)Oc3cc4c(cc32)OCO4)ccc1O` (stereo not given), for which the growth inhibition is -2% (at 1.2 µM); 1% (at 3.7 µM); -4% under setting [1]; 12% (at 11.0 µM); 5% (at 33.0 µM); -4% under setting [2]. The growth inhibition reads like this: (at 50.0 µM) 29.3%; (at 100.0 µM) 32%.
On to `O=C1OC(=O)C2CCCC3CCCC1C32` (stereo not given), for which the growth inhibition is 28% (at 1.2 µM); 66% (at 3.7 µM); 53% under setting [1]; 93% (active) (at 11.0 µM); 96% (active) (at 33.0 µM); 99% (active) under setting [2]. The growth inhibition is, setting by setting: (at 50.0 µM) 71.5% (active); (at 100.0 µM) 97% (active).
